Assay results as given in the supplement of paper PMC10849652.
Of roughly 8,800 targets only a part is listed; those with a hit were picked by preference. About 0.5% of all pairs of compound and target were hits.

Tests used:
Assay in all cases: log2 fold change, soluble protein after heating vs DMSO (PISA); higher = thermal stabilisation; K562 lysate, 10 uM; active = over 0.2 and 3.5 SD of the protein, either way, in both replicates (recomputed)
lapatinib = compound: CS(=O)(=O)CCNCc1ccc(-c2ccc3ncnc(Nc4ccc(OCc5cccc(F)c5)c(Cl)c4)c3c2)o1 [lapatinib]
In short: (§1)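 K562 pellets were dounce-homogenised in PBS pH 7.4 containing 1 mM MgCl2, and the crude extract, at 1 mg/mL protein, was exposed to 10 μM compound for 30 min. Aliquots were heated for 3 min across 48°C-58°C, pooled, brought to 0.5% NP-40 at 4°C and spun at 21,000xg for 90 min, with the supernatant taken as soluble protein. TMTpro 16plex LC-MS/MS with equalised channel sums quantified that protein. Values are log-two fold changes in thermal stability relative to solvent controls, taken from duplicates.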

pictilisib = compound: CS(=O)(=O)N1CCN(Cc2cc3nc(-c4cccc5[nH]ncc45)nc(N4CCOCC4)c3s2)CC1 [pictilisib]
In short: as §1

crizotinib = compound: C[C@@H](Oc1cc(-c2cnn(C3CCNCC3)c2)cnc1N)c1c(Cl)ccc(F)c1Cl [crizotinib]
In short: as §1

[1] = compound: C[C@H](C1=CC=C(C=C1)C(=O)NC2=C3C=CNC3=NC=C2)N
In short: as §1

duvelisib = compound: C[C@H](Nc1ncnc2nc[nH]c12)c1cc2cccc(Cl)c2c(=O)n1-c1ccccc1 [duvelisib]
In short: as §1

gandotinib = compound: Cc1cc(Nc2cc(CN3CCOCC3)c3nc(C)c(Cc4ccc(Cl)cc4F)n3n2)n[nH]1 [gandotinib]
In short: as §1

tozasertib = compound: Cc1cc(Nc2cc(N3CCN(C)CC3)nc(Sc3ccc(NC(=O)C4CC4)cc3)n2)n[nH]1 [tozasertib]
In short: as §1

doramapimod = compound: Cc1ccc(-n2nc(C(C)(C)C)cc2NC(=O)Nc2ccc(OCCN3CCOCC3)c3ccccc23)cc1 [doramapimod]
In short: as §1

bafetinib = compound: Cc1ccc(NC(=O)c2ccc(CN3CC[C@H](N(C)C)C3)c(C(F)(F)F)c2)cc1Nc1nccc(-c2cncnc2)n1 [bafetinib]
In short: as §1

[2] = compound: Cc1cccc(CC(=O)N2CCc3c2ccc(-c2cn(C)c4ncnc(N)c24)c3F)n1
In short: as §1

Measured: log2 fold change

CASC4 (UniProt Q6P4E1)
UniProt Q6P4E1, sequence (Q6P4E1 whole entry, looked up): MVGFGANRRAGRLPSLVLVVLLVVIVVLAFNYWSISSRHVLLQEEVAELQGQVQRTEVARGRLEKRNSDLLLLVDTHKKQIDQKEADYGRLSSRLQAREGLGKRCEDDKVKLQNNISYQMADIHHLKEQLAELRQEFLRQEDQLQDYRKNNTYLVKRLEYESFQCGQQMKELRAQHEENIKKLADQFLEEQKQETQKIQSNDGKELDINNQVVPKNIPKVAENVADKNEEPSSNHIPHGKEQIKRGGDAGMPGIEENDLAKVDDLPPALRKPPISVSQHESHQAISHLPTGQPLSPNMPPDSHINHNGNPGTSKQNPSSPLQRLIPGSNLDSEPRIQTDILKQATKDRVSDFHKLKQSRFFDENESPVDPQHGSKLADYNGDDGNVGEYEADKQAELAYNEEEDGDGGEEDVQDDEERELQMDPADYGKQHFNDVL
inactive: lapatinib -0.038 | pictilisib 0.069 | crizotinib 0.019 | [1] -0.088 | duvelisib 0.051 | gandotinib 0.016 | tozasertib 0.067 | doramapimod 0.057 | bafetinib -0.045 | [2] 0.02

ATRIP (UniProt Q8WXE1)
inactive: lapatinib -0.046 | pictilisib 0.187 | crizotinib 0.012 | [1] -0.034 | duvelisib -0.016 | gandotinib -0.056 | tozasertib 0.097 | doramapimod 0.001 | bafetinib -0.035 | [2] 0.006

C2CD5 isoform 3 (UniProt Q86YS7)
UniProt Q86YS7, sequence (Q86YS7 whole entry, looked up): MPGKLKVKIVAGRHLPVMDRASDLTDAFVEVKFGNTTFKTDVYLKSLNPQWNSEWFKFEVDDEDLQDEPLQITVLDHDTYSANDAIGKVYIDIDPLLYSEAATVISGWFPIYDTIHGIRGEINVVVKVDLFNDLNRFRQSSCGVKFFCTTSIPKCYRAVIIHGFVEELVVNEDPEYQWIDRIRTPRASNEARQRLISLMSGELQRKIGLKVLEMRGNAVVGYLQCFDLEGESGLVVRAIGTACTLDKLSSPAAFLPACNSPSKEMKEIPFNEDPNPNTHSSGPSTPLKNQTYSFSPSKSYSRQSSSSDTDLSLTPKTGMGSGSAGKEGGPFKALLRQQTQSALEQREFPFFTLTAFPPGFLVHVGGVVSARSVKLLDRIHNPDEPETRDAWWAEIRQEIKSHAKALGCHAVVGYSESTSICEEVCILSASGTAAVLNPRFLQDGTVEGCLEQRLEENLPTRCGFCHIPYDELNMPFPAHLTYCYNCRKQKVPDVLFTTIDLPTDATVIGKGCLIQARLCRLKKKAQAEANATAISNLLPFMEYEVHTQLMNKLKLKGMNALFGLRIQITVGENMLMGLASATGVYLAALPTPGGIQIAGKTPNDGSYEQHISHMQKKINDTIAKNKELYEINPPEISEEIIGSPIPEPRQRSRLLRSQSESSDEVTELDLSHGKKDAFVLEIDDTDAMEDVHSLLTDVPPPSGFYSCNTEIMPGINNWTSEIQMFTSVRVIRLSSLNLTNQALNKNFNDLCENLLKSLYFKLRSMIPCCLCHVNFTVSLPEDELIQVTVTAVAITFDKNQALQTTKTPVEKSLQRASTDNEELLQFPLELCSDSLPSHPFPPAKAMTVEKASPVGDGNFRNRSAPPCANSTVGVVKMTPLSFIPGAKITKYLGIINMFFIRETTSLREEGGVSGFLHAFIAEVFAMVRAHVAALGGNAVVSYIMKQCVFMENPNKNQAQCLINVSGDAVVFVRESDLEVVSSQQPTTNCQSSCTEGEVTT
active: [1] -0.26 | [2] 0.28
inactive: lapatinib -0.031 | pictilisib -0.029 | crizotinib -0.028 | duvelisib -0.009 | gandotinib 0.125 | tozasertib -0.038 | doramapimod 0.035 | bafetinib -0.056

C9orf72 (UniProt Q96LT7)
inactive: lapatinib 0.061 | pictilisib -0.112 | crizotinib 0.082 | [1] -0.075 | duvelisib -0.072 | gandotinib 0.035 | tozasertib -0.196 | doramapimod 0.03 | bafetinib -0.043 | [2] -0.009

CFDP1 (UniProt Q9UEE9)
inactive: lapatinib -0.018 | pictilisib 0.008 | crizotinib -0.052 | duvelisib 0.006 | gandotinib 0.066 | tozasertib -0.032 | doramapimod 0.041 | bafetinib 0.07 | [2] 0.091
active: [1] -0.288

C18orf25 (UniProt Q96B23)
inactive: lapatinib 0.017 | pictilisib -0.003 | crizotinib -0.049 | [1] 0.022 | duvelisib -0.046 | gandotinib 0.019 | tozasertib -0.029 | doramapimod 0.019 | bafetinib -0.023 | [2] -0.098

CBFA2T3 (UniProt O75081)
UniProt O75081, sequence (O75081 whole entry, looked up): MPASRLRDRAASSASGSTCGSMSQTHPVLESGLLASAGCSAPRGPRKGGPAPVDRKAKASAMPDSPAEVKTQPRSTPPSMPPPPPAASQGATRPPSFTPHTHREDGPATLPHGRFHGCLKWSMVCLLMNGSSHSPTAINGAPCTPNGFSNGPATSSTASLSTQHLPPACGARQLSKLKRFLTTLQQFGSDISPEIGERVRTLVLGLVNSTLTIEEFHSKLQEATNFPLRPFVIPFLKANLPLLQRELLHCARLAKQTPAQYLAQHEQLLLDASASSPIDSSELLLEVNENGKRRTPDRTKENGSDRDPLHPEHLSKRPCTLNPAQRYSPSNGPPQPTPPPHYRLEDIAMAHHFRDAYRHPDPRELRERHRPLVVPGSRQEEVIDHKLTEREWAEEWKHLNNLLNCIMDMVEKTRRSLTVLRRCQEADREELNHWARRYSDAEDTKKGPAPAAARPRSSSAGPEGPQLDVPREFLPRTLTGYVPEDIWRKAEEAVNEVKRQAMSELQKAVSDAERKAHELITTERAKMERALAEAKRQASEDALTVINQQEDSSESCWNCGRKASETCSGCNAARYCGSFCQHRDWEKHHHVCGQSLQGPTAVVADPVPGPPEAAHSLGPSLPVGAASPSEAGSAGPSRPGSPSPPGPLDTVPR
inactive: lapatinib 0.041 | pictilisib -0.038 | crizotinib 0.013 | [1] 0.017 | duvelisib 0.006 | gandotinib -0.001 | tozasertib -0.014 | doramapimod 0.007 | bafetinib -0.007 | [2] 0.05

CEPT1 (UniProt Q9Y6K0)
active: [2] 0.223
inactive: lapatinib -0.121 | pictilisib -0.08 | crizotinib -0.122 | [1] -0.106 | duvelisib -0.019 | gandotinib -0.058 | tozasertib 0.025 | doramapimod -0.07 | bafetinib -0.124

CHAC2 (UniProt Q8WUX2)
inactive: lapatinib 0.038 | pictilisib -0.011 | crizotinib 0.003 | duvelisib 0.038 | gandotinib -0.161 | tozasertib 0.015 | doramapimod -0.01 | bafetinib -0.018 | [2] -0.198
active: [1] 0.57

CANX isoform 2 (UniProt P27824)
inactive: lapatinib 0.018 | pictilisib 0.037 | crizotinib -0.002 | [1] -0.037 | duvelisib 0.015 | gandotinib 0.026 | tozasertib 0.015 | doramapimod 0.006 | bafetinib 0.017 | [2] 0.052

CDAN1 (UniProt Q8IWY9)
inactive: lapatinib 0.009 | pictilisib -0.05 | crizotinib -0.038 | [1] 0 | duvelisib 0.026 | gandotinib -0.073 | tozasertib 0.068 | doramapimod -0.021 | bafetinib -0.056 | [2] 0.051

CCAR2 (UniProt Q8N163)
inactive: lapatinib 0.002 | pictilisib -0.061 | crizotinib -0.067 | [1] -0.009 | duvelisib -0.015 | gandotinib 0.058 | tozasertib 0.026 | doramapimod 0.022 | bafetinib -0.011 | [2] 0.06

BLM (UniProt P54132)
active: gandotinib -0.267
inactive: lapatinib -0.007 | pictilisib -0.068 | crizotinib -0.003 | [1] 0.192 | duvelisib 0.018 | tozasertib 0.057 | doramapimod 0.018 | bafetinib -0.049 | [2] -0.251

CHD4 isoform 2 (UniProt Q14839)
inactive: lapatinib 0.003 | pictilisib -0.004 | crizotinib -0.007 | [1] -0.05 | duvelisib -0.038 | gandotinib 0.005 | tozasertib 0.011 | doramapimod 0.021 | bafetinib -0.05 | [2] 0.05

CAMK1 (UniProt Q14012)
active: [2] 0.314
inactive: lapatinib -0.037 | pictilisib -0.058 | crizotinib -0.078 | [1] -0.145 | duvelisib -0.042 | gandotinib 0.187 | tozasertib 0.05 | doramapimod -0.006 | bafetinib -0.047

C5orf51 (UniProt A6NDU8)
inactive: lapatinib 0.018 | pictilisib -0.003 | crizotinib -0.024 | [1] 0.039 | duvelisib -0.023 | gandotinib -0.143 | tozasertib -0.037 | doramapimod -0.027 | bafetinib -0.031 | [2] -0.037

BUB1B isoform 3 (UniProt O60566)
inactive: lapatinib 0.009 | pictilisib -0.038 | crizotinib -0.059 | [1] 0.007 | duvelisib 0.024 | gandotinib -0.04 | tozasertib -0.01 | doramapimod 0.019 | bafetinib -0.029 | [2] 0.035

CELF2 isoform 3 (UniProt O95319)
active: doramapimod -0.579
inactive: lapatinib 0.039 | pictilisib 0.032 | crizotinib 0.072 | [1] 0.104 | duvelisib -0.001 | gandotinib -0.052 | tozasertib 0.017 | bafetinib -0.042 | [2] -0.124

BMS1 (UniProt Q14692)
UniProt Q14692, sequence (Q14692 whole entry, looked up): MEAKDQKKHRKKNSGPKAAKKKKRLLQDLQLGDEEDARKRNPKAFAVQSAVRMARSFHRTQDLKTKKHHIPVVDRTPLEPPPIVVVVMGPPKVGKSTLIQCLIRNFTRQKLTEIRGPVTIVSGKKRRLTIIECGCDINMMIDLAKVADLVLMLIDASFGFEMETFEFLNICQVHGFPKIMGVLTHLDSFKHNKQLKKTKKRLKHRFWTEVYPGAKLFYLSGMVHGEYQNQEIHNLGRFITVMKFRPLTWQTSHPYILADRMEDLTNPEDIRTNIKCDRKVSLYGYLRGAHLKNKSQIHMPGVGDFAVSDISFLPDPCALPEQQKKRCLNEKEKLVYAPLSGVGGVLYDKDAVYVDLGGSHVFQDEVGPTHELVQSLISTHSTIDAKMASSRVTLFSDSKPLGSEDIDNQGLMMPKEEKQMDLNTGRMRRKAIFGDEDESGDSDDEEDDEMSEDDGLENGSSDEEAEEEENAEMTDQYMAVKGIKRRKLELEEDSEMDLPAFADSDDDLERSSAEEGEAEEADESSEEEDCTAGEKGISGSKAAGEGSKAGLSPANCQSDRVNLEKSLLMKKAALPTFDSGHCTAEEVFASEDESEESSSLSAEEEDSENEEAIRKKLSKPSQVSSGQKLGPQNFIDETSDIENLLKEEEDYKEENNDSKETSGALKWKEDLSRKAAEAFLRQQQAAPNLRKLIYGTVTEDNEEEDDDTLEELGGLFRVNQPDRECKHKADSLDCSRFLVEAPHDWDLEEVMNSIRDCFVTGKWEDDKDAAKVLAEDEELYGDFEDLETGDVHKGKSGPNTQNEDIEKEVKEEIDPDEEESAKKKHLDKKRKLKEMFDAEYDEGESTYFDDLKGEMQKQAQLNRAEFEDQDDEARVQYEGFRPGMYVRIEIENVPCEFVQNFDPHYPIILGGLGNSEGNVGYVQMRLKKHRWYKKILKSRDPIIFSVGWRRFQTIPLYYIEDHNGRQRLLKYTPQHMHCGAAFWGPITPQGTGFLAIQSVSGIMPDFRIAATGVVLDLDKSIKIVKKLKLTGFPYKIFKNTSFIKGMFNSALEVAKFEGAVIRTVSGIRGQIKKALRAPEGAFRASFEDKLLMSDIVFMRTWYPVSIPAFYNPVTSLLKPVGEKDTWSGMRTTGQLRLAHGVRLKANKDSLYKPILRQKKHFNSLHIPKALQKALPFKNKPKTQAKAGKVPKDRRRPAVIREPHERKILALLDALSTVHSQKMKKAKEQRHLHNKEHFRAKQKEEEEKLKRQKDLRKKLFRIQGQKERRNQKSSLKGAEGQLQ
inactive: lapatinib -0.029 | pictilisib -0.052 | crizotinib -0.058 | [1] -0.018 | duvelisib -0.036 | gandotinib 0.043 | tozasertib 0.018 | doramapimod 0.047 | bafetinib -0.032 | [2] 0.045

BTAF1 (UniProt O14981)
inactive: lapatinib 0.015 | pictilisib -0.043 | crizotinib -0.041 | [1] -0.137 | duvelisib 0.011 | gandotinib -0.004 | tozasertib 0 | doramapimod 0.046 | bafetinib -0.056 | [2] 0.093

CCDC32 isoform 2 (UniProt Q9BV29)
inactive: lapatinib 0.04 | pictilisib 0.02 | crizotinib -0.021 | [1] -0.195 | duvelisib 0.024 | gandotinib 0.025 | tozasertib 0.062 | doramapimod 0.007 | bafetinib -0.087 | [2] 0.085

CHCHD4 isoform 2 (UniProt Q8N4Q1)
UniProt Q8N4Q1, sequence (Q8N4Q1 whole entry, looked up): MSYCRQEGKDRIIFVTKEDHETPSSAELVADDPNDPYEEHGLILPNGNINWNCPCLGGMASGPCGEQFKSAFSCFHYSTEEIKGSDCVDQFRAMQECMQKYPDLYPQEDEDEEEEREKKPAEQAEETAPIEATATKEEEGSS
inactive: lapatinib 0.045 | pictilisib 0.092 | crizotinib -0.085 | [1] -0.316 | duvelisib 0.022 | gandotinib 0.217 | tozasertib -0.041 | doramapimod 0.047 | bafetinib -0.029 | [2] 0.198

CBR1 (UniProt P16152)
inactive: lapatinib 0.023 | pictilisib -0.027 | crizotinib 0.043 | [1] -0.082 | duvelisib -0.037 | gandotinib 0.001 | tozasertib 0.003 | doramapimod -0.044 | bafetinib 0.034 | [2] 0.032

ATAD3B (UniProt Q5T9A4)
active: [1] 0.308
inactive: lapatinib 0.003 | pictilisib -0.035 | crizotinib -0.091 | duvelisib 0.007 | gandotinib -0.169 | tozasertib 0.014 | doramapimod 0.003 | bafetinib -0.074 | [2] -0.129

BPHL (UniProt Q86WA6)
active: pictilisib -0.366
inactive: lapatinib -0.099 | crizotinib 0.099 | [1] 0.051 | duvelisib 0.061 | gandotinib -0.077 | tozasertib 0.034 | doramapimod -0.003 | bafetinib 0.132 | [2] -0.058

CCNA2 (UniProt P20248)
UniProt P20248, sequence (P20248 whole entry, looked up): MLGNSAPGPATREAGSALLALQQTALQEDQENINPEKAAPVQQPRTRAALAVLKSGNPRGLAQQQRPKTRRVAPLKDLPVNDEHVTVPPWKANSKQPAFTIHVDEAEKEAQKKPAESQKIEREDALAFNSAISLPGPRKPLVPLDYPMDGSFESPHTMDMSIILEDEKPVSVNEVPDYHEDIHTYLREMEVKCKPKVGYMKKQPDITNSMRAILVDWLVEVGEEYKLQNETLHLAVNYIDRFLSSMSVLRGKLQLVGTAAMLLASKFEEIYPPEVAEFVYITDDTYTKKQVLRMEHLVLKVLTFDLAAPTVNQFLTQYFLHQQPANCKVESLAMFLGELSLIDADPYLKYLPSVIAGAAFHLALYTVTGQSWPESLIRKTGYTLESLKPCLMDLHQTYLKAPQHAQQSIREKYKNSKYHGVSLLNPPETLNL
inactive: lapatinib -0.004 | pictilisib -0.029 | crizotinib -0.035 | [1] -0.092 | duvelisib 0.019 | gandotinib 0.091 | tozasertib -0.073 | doramapimod 0.059 | bafetinib 0.027 | [2] 0.049

BCKDHB (UniProt P21953)
inactive: lapatinib 0.005 | pictilisib -0.043 | crizotinib -0.055 | [1] 0.083 | duvelisib 0.026 | gandotinib 0.015 | tozasertib 0.09 | doramapimod 0.064 | bafetinib -0.052 | [2] -0.017

CEP120 (UniProt Q8N960)
UniProt Q8N960, sequence (Q8N960 whole entry, looked up): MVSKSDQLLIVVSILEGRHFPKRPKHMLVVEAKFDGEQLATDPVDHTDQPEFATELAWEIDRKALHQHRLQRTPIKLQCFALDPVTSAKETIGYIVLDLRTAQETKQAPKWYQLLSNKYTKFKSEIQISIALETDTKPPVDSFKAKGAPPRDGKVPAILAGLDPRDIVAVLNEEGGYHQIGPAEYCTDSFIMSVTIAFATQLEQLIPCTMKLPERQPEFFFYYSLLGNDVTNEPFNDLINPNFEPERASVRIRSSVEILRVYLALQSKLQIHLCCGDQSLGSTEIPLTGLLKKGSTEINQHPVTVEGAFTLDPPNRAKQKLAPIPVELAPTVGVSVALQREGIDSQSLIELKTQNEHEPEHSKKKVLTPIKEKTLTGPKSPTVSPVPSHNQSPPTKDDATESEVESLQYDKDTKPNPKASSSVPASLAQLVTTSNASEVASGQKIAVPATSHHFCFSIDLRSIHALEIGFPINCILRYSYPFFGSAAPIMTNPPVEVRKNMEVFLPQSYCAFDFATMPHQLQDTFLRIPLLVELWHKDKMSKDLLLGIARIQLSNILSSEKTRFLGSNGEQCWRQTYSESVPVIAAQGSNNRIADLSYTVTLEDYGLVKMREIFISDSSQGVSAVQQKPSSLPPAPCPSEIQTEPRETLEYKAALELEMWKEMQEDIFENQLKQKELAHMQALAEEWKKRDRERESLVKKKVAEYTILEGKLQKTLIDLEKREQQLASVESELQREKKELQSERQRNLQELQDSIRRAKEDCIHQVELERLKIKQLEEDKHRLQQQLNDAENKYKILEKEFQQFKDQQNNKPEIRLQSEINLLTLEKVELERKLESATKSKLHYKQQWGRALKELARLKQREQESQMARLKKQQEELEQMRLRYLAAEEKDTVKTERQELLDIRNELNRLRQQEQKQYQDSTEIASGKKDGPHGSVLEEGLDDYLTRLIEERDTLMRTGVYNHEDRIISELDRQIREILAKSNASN
inactive: lapatinib -0.076 | pictilisib -0.007 | crizotinib -0.034 | [1] -0.105 | duvelisib 0.005 | gandotinib 0.016 | tozasertib -0.096 | doramapimod 0.107 | bafetinib -0.257 | [2] 0.129

CELF1 isoform 4 (UniProt Q92879)
inactive: lapatinib 0.011 | pictilisib 0.023 | crizotinib 0.032 | [1] 0.021 | duvelisib -0.036 | gandotinib -0.028 | tozasertib 0.019 | bafetinib -0.09 | [2] -0.018
active: doramapimod -0.605
